Hits are enriched below; roughly 2.8% of the tested compounds scored in any of these assays.
MsrA inhibitor: bovine MsrA enzyme inhibitors, primary screen, biochemical, absorbance, HTS. Methionine sulfoxide reductase A (Bos taurus). purified bovine MsrA, absorbance read-out. inhibition, % at 15.5 µM. hit rate 0.75% among 360,000. AID 651718, 2012; in the data active = inhibition above about 4.5%;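 also: 0% = vehicle wells with enzyme and 100% = reference inhibitor wells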
rCAG binder: binders of r(CAG) RNA repeats, primary screen, biochemical, fluorescence; r(CAG) RNA repeat, TO-PRO-1 dye displacement fluorescence; inhibition, % at 3 µM; hit rate 1.3% among 370,000; AID 651821, 2012;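 active = inhibition above the plate cutoff, the mean of all test compounds on that plate plus 3 SD, cut at about 35% in these data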;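 also: 0% = DMSO alone and 100% = 100 µM mitoxantrone as full dye displacement; higher means more dye released from RNA so lower well fluorescence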
MsrA act: bovine MsrA enzyme activators, primary screen, biochemical, absorbance, HTS; Methionine sulfoxide reductase A (Bos taurus); purified bovine MsrA, absorbance read-out; activation, % at 10.6 µM; hit rate 0.3% among 360,000; AID 602163, 2012; in the data active = activation above about 7.5%;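 also: 0% = vehicle and 100% = reference activator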
HGIII-sPLA2 inh: human group III sPLA2 inhibitors, primary screen, biochemical, QFRET, BODIPY PC-A2 liposome substrate. Group 3 secretory phospholipase A2 (Homo sapiens), Q9NZ20. QFRET BODIPY PC-A2 liposome hydrolysis, fluorescence. inhibition, % at 12.2 µM. hit rate 0.56% among 370,000. AID 743126, 2013;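 active = inhibition above mean plus 3 SD of compounds lying within the high and low control bounds, cut at about 19% in these data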;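 also: 0% = median of test compound wells and 100% = no enzyme DMSO wells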
Target sequence (Q9NZ20 whole entry, looked up): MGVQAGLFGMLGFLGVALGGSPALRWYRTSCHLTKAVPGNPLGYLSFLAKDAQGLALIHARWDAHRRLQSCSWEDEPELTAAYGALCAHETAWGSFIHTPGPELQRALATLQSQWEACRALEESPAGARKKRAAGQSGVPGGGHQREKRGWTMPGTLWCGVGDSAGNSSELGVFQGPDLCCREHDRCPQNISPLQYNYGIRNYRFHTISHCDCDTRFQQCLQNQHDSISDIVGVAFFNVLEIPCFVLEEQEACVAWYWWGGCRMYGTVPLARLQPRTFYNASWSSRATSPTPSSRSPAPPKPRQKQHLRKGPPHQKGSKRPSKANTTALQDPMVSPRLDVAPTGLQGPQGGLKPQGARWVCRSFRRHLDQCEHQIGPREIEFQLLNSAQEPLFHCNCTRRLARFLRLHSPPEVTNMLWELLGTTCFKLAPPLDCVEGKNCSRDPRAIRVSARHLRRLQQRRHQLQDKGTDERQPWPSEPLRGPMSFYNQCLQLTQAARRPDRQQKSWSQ
hGIII sPLA2 conf: human group III sPLA2 inhibitors, confirmation, biochemical, QFRET, triplicate; hit rate 34% among 2,000; inhibition, % at 12.2 µM; shares compounds with HGIII-sPLA2 inh; recombinant hGIII-sPLA2, BODIPY PC-A2 QFRET fluorescence;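 active = mean inhibition across triplicates above the hit cutoff set in the earlier primary screen, cut at about 19% in these data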;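 also: 0% = enzyme with DMSO and 100% = DMSO wells lacking enzyme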
535nm interf: 535nm fluorescence optical interference, confirmation, artefact control for HGIII-sPLA2 inhibitor project, biochemical, QFRET; inhibition, % at 12.2 µM; AID 743282, 2014; BODIPY FL product fluorescence interference; hit rate 8.5% among 2,000; shares compounds with HGIII-sPLA2 inh;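 active = average inhibition above the solvent-only control mean plus 3 SD, cut at about 6% in these data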;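 also: 0% = DMSO with substrate plus product and 100% = DMSO with substrate alone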
BODIPY interf DR: 535nm fluorescence optical interference, dose response, artefact control for HGIII-sPLA2 inhibitor project, biochemical, QFRET. BODIPY FL product fluorescence interference, cell-free. 240 tested, under 10 active. shares compounds with HGIII-sPLA2 inh. IC50, µM;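 active = IC50 at or below 10 µM; inactive = IC50 above 10 µM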
* marks the source's active call; other numbers are inactive results; . = no result shown.

SMILES | MsrA inhibitor | rCAG binder | MsrA act | HGIII-sPLA2 inh | hGIII sPLA2 conf | 535nm interf | others
CCOc1cc(N2CCOCC2)c(OCC)cc1NC(=O)c1ccc(OCc2c(C)noc2C)c(OC)c1 | 1 | -3 | -1 | 20* | 4 | -30
CCOc1ccc(/C=N/n2c(COc3ccccc3)n[nH]c2=S)cc1OC | 0 | 22 | 1 | 11 | . | .
COc1ccc(NC(=O)NNC(=O)c2ccc3ccccc3c2O)c(OC)c1 | 0 | 25 | -4 | 32* | 34* | 5 | BODIPY interf DR=>122
NC(=O)c1ccc[n+](Cc2ccccc2)c1 | 0 | 3 | -5 | 19* | 1 | -6
c1ccc2c(c1)nc(Nc1ccc3c(c1)OCO3)c1nnnn12 | -1 | 9 | -5 | -9 | . | .
NC(=O)N/N=C/c1ccc(-c2cccc(C(F)(F)F)c2)o1 | 4 | 2 | -3 | 5 | . | .
CCCCNC(=S)NNC(=O)c1ccc(Br)o1 | 1 | -5 | -5 | 30* | 31* | 3 | BODIPY interf DR=>122
COc1ccc(-c2c(Cc3ccccc3)nc(NC(=O)c3ccccc3)n2C)cc1 | . | 6 | . | 19* | 11 | -7
CCn1c(-c2csc3c2CCCC3)n[nH]c1=S | 1 | 2 | 3 | 29* | 30* | 2 | BODIPY interf DR=>122
O=C(N/N=C/c1ccc([N+](=O)[O-])o1)c1ccc(NS(=O)(=O)c2cccs2)cc1 | 2 | 26 | -3 | -13 | . | .
c1ccc(-c2cccc(CNc3nc(-c4ccccn4)nnc3-c3ccccc3)c2)cc1 | . | . | . | 25* | 0 | -36
COc1ccc(NC(=O)/C(C#N)=C/c2cccnc2)c(OC)c1 | -1 | 4 | -7 | -4 | . | .
Cc1ccc(NC(=O)c2ccccc2-c2ccccc2C(=O)O)cc1C | 2 | 3 | -3 | -2 | . | .
COc1ccc(-n2c(COc3ccccc3)n[nH]c2=S)cc1 | 1 | 1 | 2 | 21* | 23* | 2
O=C(CSC1=NS(=O)(=O)c2cc(F)ccc2N1)Nc1ccc(F)cc1 | 1 | 24 | 0 | -26 | . | .
O=C(NNC(=S)NC(=O)c1cccs1)c1ccc(NC(=O)c2ccccc2)cc1 | 5 | 34 | 6 | 21* | 41* | -34 | BODIPY interf DR=>122
COc1ccc(Cl)cc1C(=O)NNC(=O)c1n[nH]c2ccccc12 | 1 | 1 | -2 | 12 | . | .
CCCCNc1nc2c(S(=O)(=O)c3ccccc3)nnn2c2ccccc12 | 0 | 2 | -1 | 20* | 4 | -6
COc1ccccc1N1CCN(N=Cc2ccccc2Br)CC1 | . | 0 | . | 19* | 7 | -9
COc1ccc(/C=C/c2c(-c3ccc(OC)cc3)sc3ccc(N4CCOCC4)cc23)cc1 | . | . | -4 | . | . | .
CCn1c(-c2nn(-c3ccc(C)cc3)ccc2=O)n[nH]c1=S | 2 | 0 | -6 | 9 | . | .
COc1ccc(/C(C)=N/NC(=O)c2cccc(S(=O)(=O)N3CCCC3)c2)c(O)c1 | 2 | 26 | -4 | 35* | 24* | -6
COc1ccc(NC(=S)NNC(=O)c2nnn(-c3ccccc3)c2C)cc1 | 0 | 7 | 1 | 35* | 42* | -1 | BODIPY interf DR=>122
CC1=CSC2=NC(C(F)(F)F)(C(F)(F)F)NC(=O)N12 | -1 | -2 | -2 | 0 | . | .
N=c1n(CCN2CCCCC2)c2ccccc2n1CC(O)c1ccco1 (stereo not drawn) | 0 | 4 | 1 | 21* | -1 | -21
SMILES | MsrA inhibitor | rCAG binder | MsrA act | HGIII-sPLA2 inh | hGIII sPLA2 conf | 535nm interf | others
CCc1ccc(Nc2n[n+](-c3ccccc3)c(-c3ccc(N(CC)CC)cc3)s2)cc1 | 0 | -9 | -3 | 23* | -22 | -50
N#CC(C#N)=c1ccc2c(c1)NC1(CCCCC1)N=2 | 2 | 4 | -2 | 38* | 61* | 18*
O=C(CSc1nnc(-c2ccccn2)n1-c1ccc(Cl)cc1)Nc1cccc2ccccc12 | . | 3 | . | -11 | . | .
Cc1nn(-c2ccccc2)c2nc(N)c(C(N)=O)cc12 | 1 | -1 | -4 | 6 | . | .
CCCCC1S/C(=N/N=C/c2ccco2)NC1=O (stereo not drawn) | 4 | 1 | -3 | -6 | . | .
O=C(O)C1CSC2c3ccccc3C(=O)N12 (stereo not drawn) | 1 | 0 | -2 | 20* | 3 | -5
CC(=O)Nc1cc2c(cc1[N+](=O)[O-])-c1ccc(F)cc1C2 | 1 | 2 | -1 | -8 | . | .
N/C(COc1cc(Cl)cc(Cl)c1)=N\O | 0 | -3 | -6 | 21* | -2 | -9
CC1CCC/C(=N/Nc2nc3ccccc3s2)C1 (stereo not drawn) | 1 | 15 | -3 | 8 | . | .
CCOC(=S)SCC(=O)Nc1nc(C)c(C)s1 | 1 | 1 | -6 | 19* | -3 | -8
NC(=O)COC(=O)c1sc2ccccc2c1Cl | 1 | 3 | -3 | 11 | . | .
CC(=O)Nc1c(C)ccc(CNC(=O)COc2ccc(F)cc2)c1C | -1 | -1 | -6 | -4 | . | .
CCOC(=O)c1cnc(-n2[nH]c(C)c(Cc3ccccc3)c2=O)[nH]c1=O | 2 | 9 | -4 | 23* | 20* | -5
COc1cccc(/C=N/NC(=O)C(=O)Nc2ccccc2OC(F)(F)C(F)F)c1 | 0 | -6 | -3 | 21* | 5 | -4
Fc1cccc(-c2n[nH]c(=S)n2-c2ccccc2)c1 | 1 | 0 | 0 | 25* | 18 | 1
CCOc1ccc(-n2c(N)c(-c3nc4ccccc4[nH]3)sc2=S)cc1 | 1 | 11 | -3 | 20* | 33* | 2 | BODIPY interf DR=>122
Cc1ccc(/C=C2\SC(=S)N(Cc3ccccc3)C2=O)o1 | 0 | 29 | -1 | 6 | . | .
CCOC(=O)CNC(=O)CSc1nnnn1-c1ccc(C)c(C)c1 | 1 | -2 | -7 | 6 | . | .
O=C(N/N=C/c1sc2ccccc2c1O)c1cccc2ccccc12 | 4 | 13 | -7 | 31* | 9 | 5
CCOc1ccc(NC(=O)CSc2ccc(-c3ccccn3)nn2)cc1 | 0 | 0 | -2 | 19* | -5 | -22
COc1ccc(OC)c(NC(=O)Nc2nc(C(N)CCc3ccccc3)cs2)c1 (stereo not drawn) | 0 | 17 | 2 | 23* | 13 | -14
C[C@@H]1CN([C@H](C)CO)C(=O)CCCn2nncc2CO[C@H]1CN(C)C(=O)c1ccc(N2CCN(C)CC2)cc1 | 1 | 3 | -5 | 19* | -7 | -12
Clc1ccccc1CN1CCSCC1 | 0 | 6 | 0 | 3 | . | .
CCCCC(=O)Nc1ccc(C(=O)NNC(=S)NC(=O)c2ccco2)cc1 | 2 | 21 | -1 | 20* | 24* | -13

High-throughput results as filed in PubChem BioAssay.
